Assay in all cases: DAPPL (digital affinity profiling via proximity ligation, sequencing); 10 mM Tris-HCl pH 7.5, 50 mM NaCl, 1 mM DTT, 4% glycerol, room temperature, 30 min; GST-TFs on glutathione beads, 16-mer random dsDNA library, 0.1% formaldehyde crosslink after washing; high values mean tight binding
What all share (settings): protein: recombinant; tags: N-terminal GST; dsDNA, one strand shown

Assay [1] addresses T1, ERF (Homo sapiens, UniProt P50548 1-548).
T1 sequence: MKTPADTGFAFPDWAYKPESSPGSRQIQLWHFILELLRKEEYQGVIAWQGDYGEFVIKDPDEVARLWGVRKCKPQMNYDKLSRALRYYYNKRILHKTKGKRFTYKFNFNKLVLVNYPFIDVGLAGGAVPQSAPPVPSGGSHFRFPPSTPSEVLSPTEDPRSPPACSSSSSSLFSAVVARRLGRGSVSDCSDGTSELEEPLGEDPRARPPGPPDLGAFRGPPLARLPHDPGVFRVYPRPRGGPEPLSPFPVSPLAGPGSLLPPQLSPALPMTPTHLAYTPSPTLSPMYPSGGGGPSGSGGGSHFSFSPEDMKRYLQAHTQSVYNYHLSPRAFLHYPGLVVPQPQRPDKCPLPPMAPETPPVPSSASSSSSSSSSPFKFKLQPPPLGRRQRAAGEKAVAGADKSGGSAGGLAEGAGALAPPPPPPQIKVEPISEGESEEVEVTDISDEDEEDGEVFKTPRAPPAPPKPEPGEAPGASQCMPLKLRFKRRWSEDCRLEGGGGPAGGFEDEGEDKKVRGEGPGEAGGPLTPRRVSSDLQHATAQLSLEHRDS
A digest of the protocol:
(§1)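 Yeast served to express human transcription factors as GST fusions, which were then captured on glutathione beads and labelled with DNA barcodes. Pooled with a tag-only sample, they were incubated with 200 nmole of a 16-mer random double-stranded DNA library for 30 min at room temperature in Tris/NaCl/DTT/glycerol buffer, washed, crosslinked with 0.1% formaldehyde, ligated by proximity, amplified by PCR and sequenced. Dividing each hexamer's read frequency for a factor by its frequency for the tag-only sample gives the binding signal.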

Assay [2] has as its target T2, ETV3L (Homo sapiens, UniProt Q6ZN32 1-361).
T2 sequence: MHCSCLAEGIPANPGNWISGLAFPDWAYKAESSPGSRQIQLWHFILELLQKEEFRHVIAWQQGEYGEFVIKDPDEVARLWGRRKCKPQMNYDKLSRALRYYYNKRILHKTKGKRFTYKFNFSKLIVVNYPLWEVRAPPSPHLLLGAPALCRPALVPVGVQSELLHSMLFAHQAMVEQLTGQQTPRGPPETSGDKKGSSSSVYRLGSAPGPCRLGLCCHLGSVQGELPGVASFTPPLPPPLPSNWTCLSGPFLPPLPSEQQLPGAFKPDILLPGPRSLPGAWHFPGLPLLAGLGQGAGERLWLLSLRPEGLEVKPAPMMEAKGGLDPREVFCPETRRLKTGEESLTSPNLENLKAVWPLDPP
In short, it runs like this:
as §1

Assay [3] deals with T3, ETS2 (Homo sapiens, UniProt P15036 1-469).
T3 sequence: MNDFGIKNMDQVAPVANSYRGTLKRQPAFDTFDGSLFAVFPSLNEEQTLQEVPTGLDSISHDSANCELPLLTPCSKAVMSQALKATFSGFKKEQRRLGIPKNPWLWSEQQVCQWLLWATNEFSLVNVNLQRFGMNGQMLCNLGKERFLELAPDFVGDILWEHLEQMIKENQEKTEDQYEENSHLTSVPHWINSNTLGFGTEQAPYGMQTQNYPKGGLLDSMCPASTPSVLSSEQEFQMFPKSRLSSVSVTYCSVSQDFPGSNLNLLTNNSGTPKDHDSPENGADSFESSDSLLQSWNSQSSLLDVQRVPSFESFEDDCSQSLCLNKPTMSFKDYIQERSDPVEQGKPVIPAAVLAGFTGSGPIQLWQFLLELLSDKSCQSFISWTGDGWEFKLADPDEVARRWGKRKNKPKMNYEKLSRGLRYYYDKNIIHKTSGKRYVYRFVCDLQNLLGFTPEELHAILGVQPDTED
A digest of the protocol: as §1

The target in assay [4] is T4, SPDEF (Homo sapiens, UniProt O95238 1-335).
T4 sequence: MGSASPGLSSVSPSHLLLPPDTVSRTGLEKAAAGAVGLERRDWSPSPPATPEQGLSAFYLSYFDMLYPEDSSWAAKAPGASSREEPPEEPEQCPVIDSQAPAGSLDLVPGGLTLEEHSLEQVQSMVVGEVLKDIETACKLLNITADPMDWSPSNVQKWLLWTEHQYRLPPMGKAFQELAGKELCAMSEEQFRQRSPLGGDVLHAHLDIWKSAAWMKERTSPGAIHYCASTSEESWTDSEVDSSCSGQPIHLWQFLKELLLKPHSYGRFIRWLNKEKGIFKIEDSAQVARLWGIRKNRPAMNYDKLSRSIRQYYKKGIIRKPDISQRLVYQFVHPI
In short, it runs like this: as §1

Assay [5] has as its target T5, ETV7 (Homo sapiens, UniProt Q9Y603 1-341).
T5 sequence: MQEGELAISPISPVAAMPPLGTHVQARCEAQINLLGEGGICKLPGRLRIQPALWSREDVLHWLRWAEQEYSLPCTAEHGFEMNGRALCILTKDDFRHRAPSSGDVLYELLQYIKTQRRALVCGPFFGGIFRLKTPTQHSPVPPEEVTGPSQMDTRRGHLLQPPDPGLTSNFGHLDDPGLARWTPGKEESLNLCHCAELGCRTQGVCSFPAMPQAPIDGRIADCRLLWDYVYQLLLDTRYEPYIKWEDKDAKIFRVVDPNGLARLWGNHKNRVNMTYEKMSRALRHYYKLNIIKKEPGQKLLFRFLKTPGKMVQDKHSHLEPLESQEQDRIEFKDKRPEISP
In short, it runs like this: as §1

Assay [6] deals with T6, ELF5 (Homo sapiens, UniProt Q9UKW6-2 1-255).
T6 sequence: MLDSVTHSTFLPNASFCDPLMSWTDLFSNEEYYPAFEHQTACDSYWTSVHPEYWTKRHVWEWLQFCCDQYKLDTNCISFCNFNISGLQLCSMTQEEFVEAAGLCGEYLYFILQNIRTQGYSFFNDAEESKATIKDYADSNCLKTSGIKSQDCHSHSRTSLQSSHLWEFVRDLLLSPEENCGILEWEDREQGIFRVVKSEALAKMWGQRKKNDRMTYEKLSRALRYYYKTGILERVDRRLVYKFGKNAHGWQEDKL
In short, it runs like this: as §1

The target in assay [7] is T7, ETV3 (Homo sapiens, UniProt P41162-2 1-143).
T7 sequence: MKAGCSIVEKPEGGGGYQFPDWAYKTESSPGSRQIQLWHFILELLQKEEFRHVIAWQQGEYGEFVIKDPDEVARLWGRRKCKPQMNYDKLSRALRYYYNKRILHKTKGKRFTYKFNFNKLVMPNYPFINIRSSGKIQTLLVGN
In short, it runs like this:
as §1

The target of assay [8] is ETV6 (Homo sapiens, UniProt P41212 1-452). In short, it runs like this: as §1
Chain of ETV6 (P41212 whole entry): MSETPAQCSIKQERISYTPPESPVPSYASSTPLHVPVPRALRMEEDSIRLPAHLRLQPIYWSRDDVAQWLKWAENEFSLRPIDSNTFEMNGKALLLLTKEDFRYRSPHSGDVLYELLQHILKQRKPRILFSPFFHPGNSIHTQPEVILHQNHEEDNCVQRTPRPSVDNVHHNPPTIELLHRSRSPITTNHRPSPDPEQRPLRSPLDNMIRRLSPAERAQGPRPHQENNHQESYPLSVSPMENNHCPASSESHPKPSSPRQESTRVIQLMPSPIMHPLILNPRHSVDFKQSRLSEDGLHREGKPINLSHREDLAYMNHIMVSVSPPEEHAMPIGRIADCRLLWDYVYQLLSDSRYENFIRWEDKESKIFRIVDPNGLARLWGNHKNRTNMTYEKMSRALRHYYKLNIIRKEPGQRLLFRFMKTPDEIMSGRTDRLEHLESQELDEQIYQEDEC

With CACGCC, the binding signal in assay [1] was 1.21 fold enrichment (6-mer frequency, TF over GST control); in assay [2], 1.2 fold enrichment (6-mer frequency, TF over GST control); in assay [3] it was 1.09 fold enrichment (6-mer frequency, TF over GST control); in assay [4], 1.05 fold enrichment (6-mer frequency, TF over GST control); in assay [5], 1.12 fold enrichment (6-mer frequency, TF over GST control); in assay [6] it was 1.1 fold enrichment (6-mer frequency, TF over GST control). The binding signal was 1.2 fold enrichment (6-mer frequency, TF over GST control) in assay [7] and 1.17 fold enrichment (6-mer frequency, TF over GST control) in assay [8].

Regarding ATGTGC, the binding signal in assay [1] was 1.15 fold enrichment (6-mer frequency, TF over GST control); in assay [2], 1.11 fold enrichment (6-mer frequency, TF over GST control); in assay [3], 1.1 fold enrichment (6-mer frequency, TF over GST control); in assay [4], 1.23 fold enrichment (6-mer frequency, TF over GST control); in assay [5], 1.03 fold enrichment (6-mer frequency, TF over GST control); in assay [6], 1.09 fold enrichment (6-mer frequency, TF over GST control). For the same sequence, the binding signal in assay [7] was 1.15 fold enrichment (6-mer frequency, TF over GST control); in assay [8] it was 1.1 fold enrichment (6-mer frequency, TF over GST control).

CACTCC: the binding signal was 1.15 fold enrichment (6-mer frequency, TF over GST control) in assay [1]; 1.33 fold enrichment (6-mer frequency, TF over GST control) in assay [2]; 1.17 fold enrichment (6-mer frequency, TF over GST control) in assay [3]; 1.2 fold enrichment (6-mer frequency, TF over GST control) in assay [4]; 1.24 fold enrichment (6-mer frequency, TF over GST control) in assay [5]; 1.18 fold enrichment (6-mer frequency, TF over GST control) in assay [6]. In addition, the binding signal in assay [7] was 1.26 fold enrichment (6-mer frequency, TF over GST control); in assay [8] it was 1.28 fold enrichment (6-mer frequency, TF over GST control).

On to ATGCGG, for which the binding signal was 1.12 fold enrichment (6-mer frequency, TF over GST control) in assay [1]; 1.25 fold enrichment (6-mer frequency, TF over GST control) in assay [2]; 1.32 fold enrichment (6-mer frequency, TF over GST control) in assay [3]; 1.32 fold enrichment (6-mer frequency, TF over GST control) in assay [4]; 1.25 fold enrichment (6-mer frequency, TF over GST control) in assay [5]; 1.21 fold enrichment (6-mer frequency, TF over GST control) in assay [6]. The binding signal is 1.45 fold enrichment (6-mer frequency, TF over GST control) in assay [7] and 1.26 fold enrichment (6-mer frequency, TF over GST control) in assay [8].

As to CTATTG, the binding signal in assay [1] is 1.37 fold enrichment (6-mer frequency, TF over GST control); in assay [2], 1.27 fold enrichment (6-mer frequency, TF over GST control); in assay [3] it was 1.35 fold enrichment (6-mer frequency, TF over GST control); in assay [4], 1.18 fold enrichment (6-mer frequency, TF over GST control); in assay [5], 1.25 fold enrichment (6-mer frequency, TF over GST control); in assay [6], 1.23 fold enrichment (6-mer frequency, TF over GST control). The binding signal is 1.42 fold enrichment (6-mer frequency, TF over GST control) in assay [7] and 1.35 fold enrichment (6-mer frequency, TF over GST control) in assay [8].

As for AAGCGC, the binding signal was 1.1 fold enrichment (6-mer frequency, TF over GST control) in assay [1]; 1.13 fold enrichment (6-mer frequency, TF over GST control) in assay [2]; 1.22 fold enrichment (6-mer frequency, TF over GST control) in assay [3]; 1.03 fold enrichment (6-mer frequency, TF over GST control) in assay [4]; 1.11 fold enrichment (6-mer frequency, TF over GST control) in assay [5]; 1.13 fold enrichment (6-mer frequency, TF over GST control) in assay [6]. Moreover, the binding signal in assay [7] was 1.29 fold enrichment (6-mer frequency, TF over GST control); in assay [8], 1.15 fold enrichment (6-mer frequency, TF over GST control).

Regarding CCATCT, the binding signal in assay [1] was 1.41 fold enrichment (6-mer frequency, TF over GST control); in assay [2], 1.35 fold enrichment (6-mer frequency, TF over GST control); in assay [3], 1.35 fold enrichment (6-mer frequency, TF over GST control); in assay [4], 1.11 fold enrichment (6-mer frequency, TF over GST control); in assay [5], 1.33 fold enrichment (6-mer frequency, TF over GST control); in assay [6], 1.27 fold enrichment (6-mer frequency, TF over GST control). The binding signal in assay [7] was 1.25 fold enrichment (6-mer frequency, TF over GST control); in assay [8], 1.25 fold enrichment (6-mer frequency, TF over GST control).

Turning to GAAGTG, the binding signal was 1.48 fold enrichment (6-mer frequency, TF over GST control) in assay [1]; 1.53 fold enrichment (6-mer frequency, TF over GST control) in assay [2]; 1.55 fold enrichment (6-mer frequency, TF over GST control) in assay [3]; 1.47 fold enrichment (6-mer frequency, TF over GST control) in assay [4]; 1.7 fold enrichment (6-mer frequency, TF over GST control) in assay [5]; 1.79 fold enrichment (6-mer frequency, TF over GST control) in assay [6]. In addition, the binding signal in assay [7] is 1.75 fold enrichment (6-mer frequency, TF over GST control); in assay [8], 1.93 fold enrichment (6-mer frequency, TF over GST control).

Values taken from PMC7862700, “An all-to-all approach to the identification of sequence-specific readers for epigenetic DNA modifications on cytosine”.
